Results from the supplement of paper PMC10849652.
The full data set covers some 7,900 targets. This sample favours those with a hit. About 0.6% of all pairs of compound and target were hits.

Tests used:
Test in all cases: log2 fold change, soluble protein after heating vs DMSO (PISA); higher = thermal stabilisation; K562 cells, 10 uM, 30 min; active = over 0.2 and 3.5 SD of the protein, either way, in both replicates (recomputed)
erlotinib = compound: C#Cc1cccc(Nc2ncnc3cc(OCCOC)c(OCCOC)cc23)c1 [erlotinib]
In short: (§1)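 Aliquots of K562 cells (2×10^6 cells/mL) treated with 10 μM compound for 30 min were heated for 3 min over 48°C-58°C. After pooling and extraction in PBS with 0.5% NP-40 at 4°C, soluble protein from a 21,000xg, 90 min spin was quantified by TMTpro 16plex LC-MS/MS with channel sums equalised. Thermal stability is expressed against control samples, from duplicates, as a log2 fold change.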

[1] = compound: C1=CC(=CC=C1C2=NC3=C(N2)C=C(C=C3)C(=O)N)OC4=CC=C(C=C4)Cl
In short: as §1

[2] = compound: C/C(=N\NC(=O)C1=CC(=CC=C1)S(=O)(=O)N2CCOCC2)/C3=C(C=CC(=C3)Cl)O
In short: as §1

[3] = compound: C1=CC(=C(C=C1Cl)C2=NC3=NC=CN=C3C(=N2)NC4=CC=NC=C4)F
In short: as §1

[4] = compound: C1=CC2=C(C=CC(=C2)/C=C\3/C(=O)NC(=NCC4=CC=CS4)S3)N=C1
In short: as §1

[5] = compound: C1=CC2=NC=CN=C2C=C1/C=C/3\C(=O)NC(=O)S3
In short: as §1

[6] = compound: C1=CC=C(C=C1)C2=NC(=C(N2)C3=CC=NC=C3)C4=CC(=C(C=C4)Cl)O
In short: as §1

[7] = compound: C1=CC=C2C(=C1)C3=NNC4=CC=CC(=C43)C2=O
In short: as §1

[8] = compound: C1CCN(C1)C(=O)NC2=CC=CC(=C2)NC3=NC=C(C(=N3)NCCC4=CN=CN4)Br
In short: as §1

[9] = compound: C1CN(CCC1(CC2=CC=C(C=C2)Cl)N)C3=NC=NC4=C3C=CN4
In short: as §1

Measured: log2 fold change

PSMC1 (UniProt G3V4X1)
inactive: erlotinib 0.149 | [1] -0.001

PGK2 (UniProt P07205)
UniProt P07205, sequence (P07205 whole entry, looked up): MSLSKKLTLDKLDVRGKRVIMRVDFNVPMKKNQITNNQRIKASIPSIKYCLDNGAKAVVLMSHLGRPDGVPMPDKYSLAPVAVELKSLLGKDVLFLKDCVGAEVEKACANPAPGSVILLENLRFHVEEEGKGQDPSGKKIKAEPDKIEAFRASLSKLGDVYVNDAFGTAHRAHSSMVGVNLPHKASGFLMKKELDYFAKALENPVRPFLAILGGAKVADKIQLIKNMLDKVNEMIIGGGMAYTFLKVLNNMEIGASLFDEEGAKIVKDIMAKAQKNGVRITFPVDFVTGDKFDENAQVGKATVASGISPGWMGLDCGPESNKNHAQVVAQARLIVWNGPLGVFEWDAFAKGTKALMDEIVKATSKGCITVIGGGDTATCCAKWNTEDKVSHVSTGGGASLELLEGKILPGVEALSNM
inactive: [2] -0.055 | [3] -0.082 | [4] 0.152 | [5] -0.018 | [6] -0.057 | [7] -0.012 | [8] 0.034 | [9] 0.029

POLB (UniProt P06746)
inactive: erlotinib -0.236 | [3] -0.186 | [1] 0.094 | [6] 0 | [8] -0.118 | [9] 0.002

PUM1 (UniProt Q14671)
UniProt Q14671, sequence (Q14671 whole entry, looked up): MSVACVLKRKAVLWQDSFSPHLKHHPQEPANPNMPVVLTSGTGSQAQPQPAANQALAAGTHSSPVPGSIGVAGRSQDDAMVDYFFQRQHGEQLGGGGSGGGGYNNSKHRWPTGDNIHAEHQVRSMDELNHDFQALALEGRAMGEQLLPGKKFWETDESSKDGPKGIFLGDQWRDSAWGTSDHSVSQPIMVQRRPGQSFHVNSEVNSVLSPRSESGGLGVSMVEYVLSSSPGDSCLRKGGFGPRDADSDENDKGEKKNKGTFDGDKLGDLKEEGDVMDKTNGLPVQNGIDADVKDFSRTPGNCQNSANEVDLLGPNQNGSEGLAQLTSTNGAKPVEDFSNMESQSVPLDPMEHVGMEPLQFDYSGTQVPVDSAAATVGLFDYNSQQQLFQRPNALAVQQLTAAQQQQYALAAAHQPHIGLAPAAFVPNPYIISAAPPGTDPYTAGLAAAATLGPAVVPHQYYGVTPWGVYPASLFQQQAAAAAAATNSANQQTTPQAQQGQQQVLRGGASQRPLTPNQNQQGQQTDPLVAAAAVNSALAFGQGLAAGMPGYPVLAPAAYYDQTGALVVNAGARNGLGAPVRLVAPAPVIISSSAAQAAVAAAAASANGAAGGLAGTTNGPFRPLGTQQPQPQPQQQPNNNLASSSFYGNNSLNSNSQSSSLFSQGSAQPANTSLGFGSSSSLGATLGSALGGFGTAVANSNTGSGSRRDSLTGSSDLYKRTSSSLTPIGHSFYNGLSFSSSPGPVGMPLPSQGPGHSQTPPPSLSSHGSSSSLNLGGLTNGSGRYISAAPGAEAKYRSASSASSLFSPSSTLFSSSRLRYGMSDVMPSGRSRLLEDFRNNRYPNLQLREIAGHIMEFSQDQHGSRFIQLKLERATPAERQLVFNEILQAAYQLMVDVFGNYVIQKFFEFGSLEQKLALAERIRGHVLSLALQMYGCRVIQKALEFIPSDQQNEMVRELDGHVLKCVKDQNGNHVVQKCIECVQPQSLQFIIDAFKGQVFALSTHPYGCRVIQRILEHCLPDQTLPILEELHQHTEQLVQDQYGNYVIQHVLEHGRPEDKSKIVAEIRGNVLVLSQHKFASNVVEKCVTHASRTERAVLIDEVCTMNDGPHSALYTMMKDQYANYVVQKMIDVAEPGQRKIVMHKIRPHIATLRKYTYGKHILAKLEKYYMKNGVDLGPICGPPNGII
inactive: erlotinib 0.308 | [2] 0.035 | [1] 0.15 | [4] -0.034 | [7] 0.051 | [8] -0.045 | [9] -0.024

PPP1R12C (UniProt Q9BZL4)
UniProt Q9BZL4, sequence (Q9BZL4 whole entry, looked up): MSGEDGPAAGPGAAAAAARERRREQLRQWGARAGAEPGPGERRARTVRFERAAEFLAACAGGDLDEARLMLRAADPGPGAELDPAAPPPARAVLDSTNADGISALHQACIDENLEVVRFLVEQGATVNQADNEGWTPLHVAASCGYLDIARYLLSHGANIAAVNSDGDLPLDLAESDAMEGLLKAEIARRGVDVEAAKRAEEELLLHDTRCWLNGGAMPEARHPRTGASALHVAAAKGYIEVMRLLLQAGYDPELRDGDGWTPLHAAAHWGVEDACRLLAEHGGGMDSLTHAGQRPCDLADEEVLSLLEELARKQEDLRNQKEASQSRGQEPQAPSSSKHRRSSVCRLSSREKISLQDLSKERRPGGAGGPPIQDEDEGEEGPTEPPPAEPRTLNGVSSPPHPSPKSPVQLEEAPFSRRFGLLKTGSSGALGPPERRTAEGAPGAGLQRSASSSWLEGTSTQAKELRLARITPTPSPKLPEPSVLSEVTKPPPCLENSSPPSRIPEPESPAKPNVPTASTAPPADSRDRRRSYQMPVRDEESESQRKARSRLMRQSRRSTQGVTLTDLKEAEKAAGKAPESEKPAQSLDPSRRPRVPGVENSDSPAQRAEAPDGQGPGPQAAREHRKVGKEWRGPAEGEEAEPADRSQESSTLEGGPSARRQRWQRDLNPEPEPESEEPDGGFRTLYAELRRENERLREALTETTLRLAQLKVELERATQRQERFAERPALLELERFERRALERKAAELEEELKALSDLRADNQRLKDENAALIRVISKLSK
inactive: erlotinib -0.13 | [3] -0.011 | [1] -0.059 | [5] 0.064 | [6] 0.037 | [8] -0.05 | [9] -0.238

PRKD3 (UniProt O94806)
UniProt O94806, sequence (O94806 whole entry, looked up): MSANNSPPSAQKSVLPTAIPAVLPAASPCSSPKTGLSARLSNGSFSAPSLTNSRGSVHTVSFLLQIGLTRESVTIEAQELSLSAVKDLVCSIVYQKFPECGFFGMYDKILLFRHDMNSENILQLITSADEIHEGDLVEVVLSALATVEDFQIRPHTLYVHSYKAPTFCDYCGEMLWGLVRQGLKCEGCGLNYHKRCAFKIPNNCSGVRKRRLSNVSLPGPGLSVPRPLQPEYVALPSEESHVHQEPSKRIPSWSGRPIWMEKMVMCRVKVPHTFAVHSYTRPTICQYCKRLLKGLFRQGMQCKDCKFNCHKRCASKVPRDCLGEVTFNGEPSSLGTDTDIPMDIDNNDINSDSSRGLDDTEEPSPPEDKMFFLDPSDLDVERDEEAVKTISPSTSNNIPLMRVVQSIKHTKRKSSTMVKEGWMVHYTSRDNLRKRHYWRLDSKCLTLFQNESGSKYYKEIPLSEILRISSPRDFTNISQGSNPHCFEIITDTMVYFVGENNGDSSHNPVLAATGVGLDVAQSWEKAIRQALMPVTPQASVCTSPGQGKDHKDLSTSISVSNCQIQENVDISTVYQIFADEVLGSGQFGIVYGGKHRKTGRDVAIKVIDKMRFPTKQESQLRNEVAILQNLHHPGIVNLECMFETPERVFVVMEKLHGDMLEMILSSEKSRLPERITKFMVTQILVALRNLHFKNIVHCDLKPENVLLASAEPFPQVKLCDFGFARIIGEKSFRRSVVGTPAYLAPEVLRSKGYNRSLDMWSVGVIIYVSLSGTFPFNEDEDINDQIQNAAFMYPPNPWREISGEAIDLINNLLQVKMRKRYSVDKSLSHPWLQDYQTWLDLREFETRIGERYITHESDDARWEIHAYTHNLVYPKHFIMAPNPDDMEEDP
inactive: erlotinib 0.051 | [2] 0.373 | [1] 0.013 | [4] -0.197 | [5] 0.034 | [6] 0.055 | [7] -0.507

PLCXD1 (UniProt Q9NUJ7)
inactive: [5] 0.025 | [6] -0.012

PIAS4 (UniProt Q8N2W9)
UniProt Q8N2W9, sequence (Q8N2W9 whole entry, looked up): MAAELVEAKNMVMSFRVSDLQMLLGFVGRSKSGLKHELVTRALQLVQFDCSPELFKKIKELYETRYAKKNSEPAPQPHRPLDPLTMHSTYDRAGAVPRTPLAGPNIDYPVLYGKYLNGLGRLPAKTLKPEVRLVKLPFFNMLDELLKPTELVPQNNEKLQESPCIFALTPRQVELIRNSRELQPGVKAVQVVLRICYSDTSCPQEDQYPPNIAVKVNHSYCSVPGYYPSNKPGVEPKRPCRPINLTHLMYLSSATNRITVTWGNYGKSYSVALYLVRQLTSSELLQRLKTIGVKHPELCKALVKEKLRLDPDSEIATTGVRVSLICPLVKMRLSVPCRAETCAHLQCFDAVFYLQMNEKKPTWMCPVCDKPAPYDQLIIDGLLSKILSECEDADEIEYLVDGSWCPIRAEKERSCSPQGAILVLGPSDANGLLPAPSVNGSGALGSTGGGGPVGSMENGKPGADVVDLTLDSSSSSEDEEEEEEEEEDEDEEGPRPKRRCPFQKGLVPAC
inactive: [3] 0.061 | [6] -0.214 | [8] 0.129 | [9] -0.045

PKM isoform 2 (UniProt P14618)
UniProt P14618, sequence (P14618 whole entry, looked up): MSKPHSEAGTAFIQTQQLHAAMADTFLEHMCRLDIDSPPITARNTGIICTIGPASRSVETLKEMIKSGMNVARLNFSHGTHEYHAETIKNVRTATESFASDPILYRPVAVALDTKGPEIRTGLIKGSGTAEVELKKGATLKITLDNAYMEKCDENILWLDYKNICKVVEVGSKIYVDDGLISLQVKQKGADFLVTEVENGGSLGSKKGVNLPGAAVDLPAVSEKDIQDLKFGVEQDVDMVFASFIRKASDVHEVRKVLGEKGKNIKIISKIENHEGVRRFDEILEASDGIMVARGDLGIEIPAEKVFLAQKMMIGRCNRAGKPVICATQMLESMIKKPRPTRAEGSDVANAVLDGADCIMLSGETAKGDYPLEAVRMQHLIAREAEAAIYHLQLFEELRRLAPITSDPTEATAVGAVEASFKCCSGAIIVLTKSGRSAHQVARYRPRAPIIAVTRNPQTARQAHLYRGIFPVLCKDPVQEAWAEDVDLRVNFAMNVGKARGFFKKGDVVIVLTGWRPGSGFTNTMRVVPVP
inactive: [2] -0.004 | [3] 0.075 | [4] -0.005 | [5] -0.18 | [6] -0.048 | [7] 0.04 | [8] -0.047 | [9] 0.003

PEX5 isoform 4 (UniProt P50542)
inactive: erlotinib -0.133 | [2] -0.143 | [3] -0.036 | [1] 0.076 | [4] 0.048 | [6] 0.016 | [7] -0.082 | [8] 0.097 | [9] -0.078

PSMD8 (UniProt K7ERW6)
inactive: [8] 0.052 | [9] -0.148

PPP2R5C isoform 2 (UniProt Q13362)
inactive: erlotinib -0.012 | [1] -0.02 | [5] -0.011 | [6] -0.039

PPP1R12B isoform 6 (UniProt O60237)
inactive: erlotinib 0.226 | [1] 0.001 | [5] -0.081

PNPLA4 (UniProt P41247)
UniProt P41247, sequence (P41247 whole entry, looked up): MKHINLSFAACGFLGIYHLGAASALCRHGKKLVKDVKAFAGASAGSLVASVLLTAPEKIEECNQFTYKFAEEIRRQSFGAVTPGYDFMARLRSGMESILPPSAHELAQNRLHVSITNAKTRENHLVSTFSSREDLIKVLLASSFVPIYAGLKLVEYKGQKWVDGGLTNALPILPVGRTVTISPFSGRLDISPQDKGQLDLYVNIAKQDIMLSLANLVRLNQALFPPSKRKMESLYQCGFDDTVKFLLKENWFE
inactive: erlotinib 0.426 | [2] 0.13 | [1] -0.176 | [4] -0.148 | [5] 0.133 | [6] -0.084 | [7] 0.059 | [8] 0.108 | [9] 0.029

PTEN isoform 2 (UniProt P60484)
UniProt P60484, sequence (P60484 whole entry, looked up): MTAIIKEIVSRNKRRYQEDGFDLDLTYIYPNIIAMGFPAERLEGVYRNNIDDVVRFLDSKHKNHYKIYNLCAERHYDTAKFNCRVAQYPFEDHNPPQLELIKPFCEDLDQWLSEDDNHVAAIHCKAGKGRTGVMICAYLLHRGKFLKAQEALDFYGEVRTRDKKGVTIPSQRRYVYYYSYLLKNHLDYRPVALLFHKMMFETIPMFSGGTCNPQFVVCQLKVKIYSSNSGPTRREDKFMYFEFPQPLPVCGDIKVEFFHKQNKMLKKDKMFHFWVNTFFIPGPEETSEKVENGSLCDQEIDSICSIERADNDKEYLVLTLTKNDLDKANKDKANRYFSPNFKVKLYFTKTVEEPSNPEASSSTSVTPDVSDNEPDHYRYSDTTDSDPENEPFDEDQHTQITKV
inactive: erlotinib 0.264 | [1] 0.061 | [6] 0.178

PRKD2 (UniProt M0R346)
inactive: [3] -0.066 | [5] -0.032
